Consider 31 compounds from the supplement of paper PMC6518042.

A number with no mark means an inactive call.

In the first experiment the test system is Pectobacterium parmentieri SCC3193. Kind of experiment: DuctApe activity index (growth/respiration on compound as sole nutrient source, blank-subtracted) (activity index (0-3)); higher = stronger utilization of the compound, active = 3 or more. The conditions noted are these: nutrient role (plate category): carbon. How it is done:
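Biolog Phenotype Microarray plates PM1, PM2A (carbon), PM3 (nitrogen) and PM4 (phosphorus/sulfur) inoculated with P. parmentieri SCC3193 in M9-C minimal salts medium with Biolog dye A, and read in the OmniLog for 46 h. Each well was tested in triplicate and the experiment was run twice. DuctApe computed a blank-subtracted activity index (AV, 0-3) from the mean curves; growth is positive at AV >= 3 and negative at AV <= 2.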
For the compound `CC(N)=O` [Acetamide], the DuctApe activity index is 0.
As for `NCC(=O)O` [Glycine], the DuctApe activity index is 0.
As for `C[N+](C)(C)CC(O)CC(=O)[O-]` (racemic) [D,L-Carnitine], the DuctApe activity index was 0.
Still for that read-out and setting: then `O=C1CC[C@@H](C(=O)O)N1` [L-Pyroglutamic acid], with 0.
Still for that read-out and setting: then `O=C(CO)CO` [Dihydroxyacetone], with 1.
With `O=CO` [Formic acid], the DuctApe activity index was 2.
On to `C[C@@H]1OC(O)[C@H](O)[C@H](O)[C@H]1O` (stereo partly drawn) [L-Rhamnose], for which the DuctApe activity index was 3 (active).
On the same count and under the same terms, the same measure for `CSCC[C@H](N)C(=O)O` [L-Methionine]: 0.
Still for that read-out and setting: then `O=C1O[C@@H]([C@H](O)CO)[C@H](O)[C@H]1O` [D-Galactonic acid-g-Lactone], with 3 (active).
For `C[C@@H](N)C(=O)O` [D-Alanine], the DuctApe activity index is 0.
The same measure, in the same setting: then `NCCC[C@H](N)C(=O)O` [L-Ornithine], with 0; and `O=C(CO)[C@@H](O)[C@H](O)[C@@H](O)C(=O)O` [5-Keto-D-Gluconic acid], with 0.
For the compound `OC[C@H]1O[C@H](O[C@H]2O[C@H](CO)[C@@H](O)[C@H](O)[C@H]2O)[C@H](O)[C@@H](O)[C@@H]1O` [D-Trehalose], the DuctApe activity index is 3 (active).
For the compound `Nc1ncnc2c1ncn2[C@@H]1O[C@H](CO)[C@@H](O)[C@H]1O` [Adenosine], the DuctApe activity index was 1.
With `C[C@H](O)[C@@H](N)C(=O)O` [D-Threonine], the DuctApe activity index is 0.
For the compound `C[C@@H](O)[C@H](N)C(=O)O` [L-Threonine], the DuctApe activity index is 0.
Consider `O=C(O)C(O)C(O)C(=O)O` (stereo not given) [m-Tartaric acid], for which the DuctApe activity index is 3 (active).
Still for that read-out and setting: then `COC(=O)C(C)=O` [Methylpyruvate], with 3 (active); and `O=C(O)CC(=O)O` [Malonic acid], with 0.

The experiment is the same for the next values; noted with them: nutrient role (plate category): nitrogen.
For `CC(N)=O` [Acetamide], the DuctApe activity index was 0.
The same measure, in the same setting: the same measure for `NCC(=O)O` [Glycine]: 0; for `O=c1cc[nH]c(=O)[nH]1` [Uracil]: 0; for `O=C1CC[C@@H](C(=O)O)N1` [L-Pyroglutamic acid]: 0.
The same measure, in the same setting: then `C[C@H](N)C(=O)N[C@H](C(=O)O)[C@@H](C)O`, with 0; and `CCCCCN` [N-Amylamine], with 0; and `Nc1nc2[nH]cnc2c(=O)[nH]1` [Guanine], with 0.
For `CSCC[C@H](N)C(=O)O` [L-Methionine], the DuctApe activity index is 0.
On the same count and under the same terms, then `O=C(O)CC[C@@H](C(=O)O)N1C(=O)c2ccccc2C1=O` [N-Phthaloyl-L-Glutamic acid], with 0.
The same measure, in the same setting: then `N[C@@H](Cc1ccc(O)cc1)C(=O)O` [L-Tyrosine], with 0; and `C[C@@H](N)C(=O)O` [D-Alanine], with 0; and `NCCC[C@H](N)C(=O)O` [L-Ornithine], with 0.
On to `Nc1ncnc2c1ncn2[C@@H]1O[C@H](CO)[C@@H](O)[C@H]1O` [Adenosine], for which the DuctApe activity index was 2.
Turning to `C[C@@H](O)[C@H](N)C(=O)O` [L-Threonine], the DuctApe activity index was 0.

The same experiment, now with this note: nutrient role (plate category): phosphate & sulphur.
For the compound `N[C@H](COP(=O)(O)O)C(=O)O` [O-Phospho-D-Serine], the DuctApe activity index was 2.
The same measure, in the same setting: the same measure for `O=C(O)C(O)COP(=O)(O)O` [D-3-Phospho-Glyceric acid]: 2; for `NC(CCSCC(N)C(=O)O)C(=O)O` (stereo not given) [Cystathionine]: 1.
On the same count and under the same terms, then `CSCC[C@H](N)C(=O)O` [L-Methionine], with 1; and `CSCC[C@@H](N)C(=O)O` [D-Methionine], with 2; and `O=P1(O)OP(=O)(O)OP(=O)(O)O1` [Trimetaphosphate], with 2.
Same read-out and setting: the same measure for `O=P(O)(O)OC[C@H]1OC(O)C[C@@H](O)[C@@H]1O` (stereo partly drawn) [2-Deoxy-D-Glucose 6-Phosphate]: 1.
